# Source: PubChem BioAssay (EPA / NIEHS)
# Where “and” joins values, the source holds several entries; their conditions need not be identical. Identical values can stand only once. Where a structure was tested more than once in an assay, its records may differ in their call. Calls of active or inactive are those of the source. How the source made its calls: active means hit-call score of the fitted dose curve at least 0.9, where 1 is the maximum; inactive means score below 0.9.
# Experiments:
# [1] = read-out: Interleukin-8 (IL8), CXCL8 (gene 3576); assay: BSK_3C_IL8: BioMAP Diversity Plus: 3C Assay for Interleukin-8 (IL8) Biomarker Activity (AID 2283020); settings: primary human endothelial cells (HUVEC); actives raise or lower the signal
# How it was run: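 Primary human umbilical vein endothelial cells were dosed for 24 h. IL-8 was quantified by ELISA and fitted bidirectionally against DMSO. Cytotoxicity was assessed in parallel cultures by SRB staining at 560 nm.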
# [2] = read-out: Monokine induced gamma interferon (MIG), CXCL9 (gene 4283); assay: BSK_3C_MIG: BioMAP Diversity Plus: 3C Assay for Monokine induced gamma interferon (MIG) Biomarker Activity (AID 2283021); settings: primary human endothelial cells (HUVEC); actives raise or lower the signal;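 on AC50: MIG protein level measured by immunoassay in the treated endothelial cultures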
# How it was run: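 HUVEC primary endothelial cultures dosed with chemical; MIG quantified by ELISA at 24 h. Data fitted bidirectionally against DMSO control, with parallel SRB total-protein staining for cytotoxicity.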
# [3] = BSK_3C_SRB: Viability Assessment in the BioMAP Diversity Plus: 3C Assay (AID 2283023); settings: primary human endothelial cells (HUVEC);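 further: fitted both ways against DMSO so a hit may be signal rise or drop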
# How it was run: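 HUVEC, 24 h post-dose; 10% TCA fix, 0.1% SRB stain, A560 nm. Bidirectional curve fit vs DMSO negative control.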
# [4] = read-out: Matrix Metallopeptidase 1 (MMP1), MMP1 (gene 4312); assay: BSK_BE3C_MMP1: BioMAP Diversity Plus: BE3C Assay for Matrix Metallopeptidase 1 (MMP1) Biomarker Activity (AID 2283024); settings: primary human bronchial epithelial cells; actives raise or lower the signal
# How it was run: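 Human primary bronchial epithelial cells (BE3C system) dosed for 24 h; MMP-1 quantified by ELISA. Bidirectional fit against DMSO; cytotoxicity tracked in parallel cultures by SRB total-protein staining.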
# [5] = BSK_3C_Vis: BioMAP Diversity Plus: 3C Assay for Morphology Visualization (AID 2283025); settings: primary human endothelial cells (HUVEC);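 further: fitted both ways so gain or loss versus DMSO counts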;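 on AC50: light microscopy image of cell morphology used as background control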
# How it was run: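 Human umbilical vein endothelial cell morphology was inspected by light microscopy 24 h after chemical dosing; scored bidirectionally relative to DMSO.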
# [6] = read-out: Pselectin, SELP (gene 6403); assay: BSK_4H_Pselectin: BioMAP Diversity Plus: 4H Assay for Pselectin Biomarker Activity (AID 2283026); settings: primary human endothelial cells (HUVEC); actives raise or lower the signal
# How it was run: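 Primary human umbilical vein endothelial cells were treated 24 h, and cell-surface P-selectin was then quantified by ELISA. Bidirectional fit versus DMSO; cytotoxicity checked in parallel cultures by SRB total-protein staining.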
# [7] = BSK_4H_SRB: Viability Assessment in the BioMAP Diversity Plus: 4H Assay (AID 2283027); settings: primary human endothelial cells (HUVEC);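 further: cells exposed to compound for 24 h before staining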;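 on AC50: curves fitted both ways versus DMSO so AC50 may be loss or gain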
# How it was run: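 Human umbilical vein endothelial cells, 24 h after chemical dosing; total protein measured by 0.1% sulforhodamine B staining after 10% TCA fixation, read at 560 nm. Bidirectional fitting against DMSO.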
# [8] = BSK_BE3C_SRB: Viability Assessment in the BioMAP Diversity Plus: BE3C Assay (AID 2283028); settings: primary human bronchial epithelial cells;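 on AC50: fitted both ways so AC50 may mark signal gain or loss versus DMSO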
# How it was run: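 Primary human bronchial epithelium; chemical dosing, 24 h; 10% TCA fix, 0.1% SRB stain, A560; bidirectional fit vs DMSO baseline.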
# [9] = read-out: Thrombomodulin, THBD (gene 7056); assay: BSK_3C_Thrombomodulin: BioMAP Diversity Plus: 3C Assay for Thrombomodulin Biomarker Activity (AID 2283029); settings: primary human endothelial cells (HUVEC); actives raise or lower the signal
# How it was run: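 Human umbilical vein endothelial cells were exposed to chemicals for 24 h; cell-surface thrombomodulin quantified by ELISA, with bidirectional fitting against DMSO baseline.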
structure (smiles),measurement,setting,value
C=CC(=O)NCNC(=O)C=C,outcome,[1],inactive
same,outcome,[2],inactive
same,outcome,[3],inactive
same,outcome,[4],inactive
same,outcome,[5],inactive
same,outcome,[6],inactive
same,outcome,[7],inactive
same,outcome,[8],inactive
same,outcome,[9],inactive
CCSC(=O)N(CC)C1CCCCC1,outcome,[1],inactive
same,outcome,[2],inactive
same,outcome,[3],inactive
same,outcome,[4],inactive
same,outcome,[5],inactive
same,outcome,[6],inactive
same,outcome,[7],inactive
same,outcome,[8],inactive
same,outcome,[9],inactive
Clc1ccc(C(Cl)(Cl)Cl)cc1,outcome,[1],inactive
same,outcome,[2],inactive
same,outcome,[3],inactive
same,outcome,[5],inactive
same,outcome,[6],inactive
same,outcome,[7],inactive
same,outcome,[8],inactive
same,outcome,[9],inactive
C1CC2OC2CC1C1CO1 (centres undefined),outcome,[1],inactive
same,outcome,[2],inactive
same,outcome,[3],inactive
same,outcome,[5],inactive
same,outcome,[6],inactive
same,outcome,[7],inactive
same,outcome,[8],inactive
same,outcome,[9],inactive
Cc1cccc([N+](=O)[O-])c1,outcome,[1],inactive
same,outcome,[2],inactive
same,outcome,[3],inactive
same,outcome,[5],inactive
same,outcome,[6],inactive
same,outcome,[7],inactive
same,outcome,[8],inactive
same,outcome,[9],inactive
CO/C=C(/C(=O)OC)c1ccccc1COc1cccc(C(F)(F)F)n1,AC50,[1],10.1 µM (active)
same,outcome,[2],inactive
same,AC50,[3],20 µM (active)
same,outcome,[5],inactive
same,outcome,[6],inactive
same,AC50,[7],7.84 µM (active)
same,outcome,[8],inactive
same,outcome,[9],inactive
O=C(NC(=O)c1c(F)cccc1F)Nc1cc(Cl)c(OC(F)(F)C(F)F)c(Cl)c1,outcome,[1],inactive
same,outcome,[2],inactive
same,outcome,[3],inactive
same,AC50,[5],39 µM (active)
same,outcome,[6],inactive
same,outcome,[7],inactive
same,outcome,[8],inactive
same,outcome,[9],inactive
CN(C)c1nc(=O)n(C2CCCCC2)c(=O)n1C,outcome,[1],inactive
same,outcome,[2],inactive
same,outcome,[3],inactive
same,outcome,[5],inactive
same,outcome,[6],inactive
same,outcome,[7],inactive
same,outcome,[8],inactive
same,outcome,[9],inactive
c1cc2ccc3cccc4ccc(c1)c2c34,outcome,[1],inactive
same,outcome,[2],inactive
same,outcome,[3],inactive
same,outcome,[5],inactive
same,outcome,[6],inactive
same,outcome,[7],inactive
same,outcome,[8],inactive
same,outcome,[9],inactive
ClC(Cl)=C(c1ccc(Cl)cc1)c1ccc(Cl)cc1,AC50,[1],32.1 µM (active)
same,AC50,[2],35 µM (active)
same,AC50,[3],29.2 µM (active)
same,AC50,[5],37.3 µM (active)
same,AC50,[6],31.3 µM (active)
same,AC50,[7],30.6 µM (active)
same,outcome,[8],inactive
same,outcome,[9],inactive
O=C(NC(=O)c1cc(F)c(F)cc1Cl)Nc1cc(F)ccc1N1CCC(C(=O)O)CC1,outcome,[1],inactive
same,outcome,[2],inactive
same,outcome,[3],inactive
same,outcome,[5],inactive
same,outcome,[6],inactive
same,outcome,[7],inactive
same,outcome,[8],inactive
same,outcome,[9],inactive
CCCCCCCCCC[N+](C)(C)CCCCCCCCCC,AC50,[1],4.54 µM (active)
same,AC50,[2],5.66 µM (active)
same,AC50,[3],2 µM (active)
same,AC50,[5],4.15 µM (active)
same,AC50,[6],1.99 µM (active)
same,AC50,[7],2.01 µM (active)
same,AC50,[8],5.15 µM (active)
same,outcome,[9],inactive
NS(=O)(=O)C(F)(F)C(F)(F)C(F)(F)C(F)(F)C(F)(F)C(F)(F)C(F)(F)C(F)(F)F,AC50,[1],32.8 µM (active) and 47.7 µM (active) and 53.4 µM (active)
same,AC50,[2],33.3 µM (active) and 51.2 µM (active) and 47.8 µM (active)
same,AC50,[3],30.8 µM (active) and 44.1 µM (active) and 43.6 µM (active)
same,AC50,[5],37.5 µM (active)
same,AC50,[6],27.6 µM (active) and 43.9 µM (active) and 45.9 µM (active)
same,AC50,[7],26.8 µM (active) and 44.2 µM (active) and 47.6 µM (active)
same,AC50,[8],25.8 µM (active) and 51.3 µM (active)
same,AC50,[9],10.9 µM (active) and 16.4 µM (active)
same,outcome,[9],inactive
CCNc1nc(NC(C)C)nc(SC)n1,outcome,[1],inactive
same,outcome,[2],inactive
same,outcome,[3],inactive
same,outcome,[5],inactive
same,outcome,[6],inactive
same,outcome,[7],inactive
same,outcome,[8],inactive
same,outcome,[9],inactive
CCC(C)c1cc([N+](=O)[O-])cc([N+](=O)[O-])c1O (centres undefined),AC50,[1],7.38 µM (active)
same,outcome,[2],inactive
same,AC50,[3],10 µM (active)
same,AC50,[5],9.8 µM (active)
same,AC50,[6],10.6 µM (active)
same,AC50,[7],12.6 µM (active)
same,outcome,[8],inactive
same,outcome,[9],inactive
COS(=O)(=O)OC,outcome,[1],inactive
same,outcome,[2],inactive
same,outcome,[3],inactive
same,outcome,[5],inactive
same,outcome,[6],inactive
same,outcome,[7],inactive
same,outcome,[8],inactive
same,outcome,[9],inactive
O=S(=O)(O)C(F)(F)C(F)(F)C(F)(F)C(F)(F)C(F)(F)C(F)(F)F,outcome,[1],inactive
same,outcome,[2],inactive
same,outcome,[3],inactive
same,outcome,[5],inactive
same,AC50,[6],17.2 µM (active)
same,outcome,[6],inactive
same,outcome,[7],inactive
same,outcome,[8],inactive
same,outcome,[9],inactive
O=C(O)C(F)(F)C(F)(F)C(F)(F)C(F)(F)C(F)(F)F,outcome,[1],inactive
same,outcome,[2],inactive
same,outcome,[3],inactive
same,outcome,[5],inactive
same,outcome,[6],inactive
same,outcome,[7],inactive
same,outcome,[8],inactive
same,outcome,[9],inactive
Oc1ccc(Cl)cc1Cl,outcome,[1],inactive
same,outcome,[2],inactive
same,outcome,[3],inactive
same,outcome,[5],inactive
same,outcome,[6],inactive
same,outcome,[7],inactive
same,outcome,[8],inactive
same,outcome,[9],inactive
CCCCCCCCCc1ccc(O)cc1,AC50,[1],15.5 µM (active)
same,AC50,[2],16.4 µM (active)
same,AC50,[3],15.5 µM (active)
same,AC50,[5],38.7 µM (active)
same,AC50,[6],12.5 µM (active)
same,AC50,[7],14.9 µM (active)
same,AC50,[8],15.1 µM (active)
same,outcome,[9],inactive
CCC(C)(CC)c1cc(NC(=O)c2c(OC)cccc2OC)on1,outcome,[1],inactive
same,outcome,[2],inactive
same,outcome,[3],inactive
same,outcome,[5],inactive
same,outcome,[6],inactive
same,outcome,[7],inactive
same,outcome,[8],inactive
same,outcome,[9],inactive
C[C@]12CCC(=O)C=C1CC[C@@H]1[C@@H]2CC[C@]2(C)C(=O)CC[C@@H]12,outcome,[1],inactive
same,outcome,[2],inactive
same,outcome,[3],inactive
same,outcome,[5],inactive
same,outcome,[6],inactive
same,outcome,[7],inactive
same,outcome,[8],inactive
same,outcome,[9],inactive
Cc1ccc(O)c(C)c1,outcome,[1],inactive
same,outcome,[2],inactive
same,outcome,[3],inactive
same,outcome,[5],inactive
same,outcome,[6],inactive
same,outcome,[7],inactive
same,outcome,[8],inactive
same,outcome,[9],inactive
CC(C)(c1ccccc1)c1ccc(O)cc1,AC50,[1],35.6 µM (active)
same,AC50,[2],39.1 µM (active)
same,AC50,[3],30.2 µM (active)
same,AC50,[5],37.5 µM (active)
same,AC50,[6],32.6 µM (active)
same,AC50,[7],30.5 µM (active)
same,AC50,[8],32.3 µM (active)
same,outcome,[9],inactive
Nc1ccc(-c2ccc(N)cc2)cc1,outcome,[1],inactive
same,outcome,[2],inactive
same,outcome,[3],inactive
same,outcome,[5],inactive
same,outcome,[6],inactive
same,outcome,[7],inactive
same,outcome,[8],inactive
same,outcome,[9],inactive
O=NN(c1ccccc1)c1ccccc1,outcome,[1],inactive
same,outcome,[2],inactive
same,outcome,[3],inactive
same,outcome,[5],inactive
same,outcome,[6],inactive
same,outcome,[7],inactive
same,outcome,[8],inactive
same,outcome,[9],inactive
Oc1ccc(C(c2ccc(O)cc2)(C(F)(F)F)C(F)(F)F)cc1,AC50,[1],18.8 µM (active)
same,AC50,[2],34.9 µM (active)
same,AC50,[3],16.2 µM (active)
same,AC50,[5],18.7 µM (active)
same,AC50,[6],15.7 µM (active)
same,AC50,[7],28 µM (active)
same,AC50,[8],37.2 µM (active)
same,AC50,[9],21.3 µM (active)
O=C(N[C@H]1CN2CCC1CC2)c1cc2ccoc2cn1,outcome,[1],inactive
same,outcome,[2],inactive
same,outcome,[3],inactive
same,outcome,[5],inactive
same,outcome,[6],inactive
same,outcome,[7],inactive
same,outcome,[8],inactive
same,outcome,[9],inactive
CC#Cc1cc(C)nc(Nc2ccccc2)n1,outcome,[1],inactive
same,outcome,[2],inactive
same,outcome,[3],inactive
same,outcome,[5],inactive
same,outcome,[6],inactive
same,outcome,[7],inactive
same,outcome,[8],inactive
same,outcome,[9],inactive
CCCCCCCCOC(=O)c1ccccc1C(=O)OCCCCCCCC,outcome,[1],inactive
same,outcome,[2],inactive
same,outcome,[3],inactive
same,outcome,[5],inactive
same,outcome,[6],inactive
same,outcome,[7],inactive
same,outcome,[8],inactive
same,outcome,[9],inactive
CC(C)(O)C(=O)Nc1ccc([N+](=O)[O-])c(C(F)(F)F)c1,outcome,[1],inactive
same,outcome,[2],inactive
same,outcome,[3],inactive
same,outcome,[5],inactive
same,outcome,[6],inactive
same,outcome,[7],inactive
same,outcome,[8],inactive
same,outcome,[9],inactive
CCCN(CCC)N=O,outcome,[1],inactive
same,outcome,[2],inactive
same,outcome,[3],inactive
same,outcome,[5],inactive
same,outcome,[6],inactive
same,outcome,[7],inactive
same,outcome,[8],inactive
same,outcome,[9],inactive
Cc1ccccc1[N+](=O)[O-],outcome,[1],inactive
same,outcome,[2],inactive
same,outcome,[3],inactive
same,outcome,[5],inactive
same,outcome,[6],inactive
same,outcome,[7],inactive
same,outcome,[8],inactive
same,outcome,[9],inactive
CCOP(=S)(OCC)SCSC(C)(C)C,outcome,[1],inactive
same,outcome,[2],inactive
same,outcome,[3],inactive
same,outcome,[5],inactive
same,outcome,[6],inactive
same,outcome,[7],inactive
same,outcome,[8],inactive
same,outcome,[9],inactive
c1ccc(-c2ccccc2)cc1,outcome,[1],inactive
same,outcome,[2],inactive
same,outcome,[3],inactive
same,outcome,[5],inactive
same,outcome,[6],inactive
same,outcome,[7],inactive
same,outcome,[8],inactive
same,outcome,[9],inactive
